PubChem BioAssay AID652048 (National Center for Advancing Translational Sciences (NCATS), 2013)
Where “and” joins values, the source holds several entries; their conditions need not be identical. Identical values can stand only once. In all, about 410,000 compounds went through this assay and about 2,400 (0.59%) were called active. Rule as the data show it: active = max activation above about 30%; inactive = the rest. The full list was thinned out, with actives kept by preference. The source holds several records for some structures; these can differ, active in one and inactive in another.

What follows are compounds tested against D(3) dopamine receptor (Homo sapiens) (UniProt P35462) (assay: qHTS of D3 Dopamine Receptor Agonist: qHTS). Conditions: D3R DiscoveRx beta-arrestin cells, luminescence, 90 min; stronger effect = higher value.
Outline: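 Cells at 1500/well, incubated overnight, then treated with pinned compounds (dopamine as control) for 90 min at 37 degrees C. DiscoveRx reagent added for 30 - 60 minutes at room temperature; luminescence read.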
Also: 0% is about no effect.

Sequence of D(3) dopamine receptor (Homo sapiens) (P35462 whole entry, looked up): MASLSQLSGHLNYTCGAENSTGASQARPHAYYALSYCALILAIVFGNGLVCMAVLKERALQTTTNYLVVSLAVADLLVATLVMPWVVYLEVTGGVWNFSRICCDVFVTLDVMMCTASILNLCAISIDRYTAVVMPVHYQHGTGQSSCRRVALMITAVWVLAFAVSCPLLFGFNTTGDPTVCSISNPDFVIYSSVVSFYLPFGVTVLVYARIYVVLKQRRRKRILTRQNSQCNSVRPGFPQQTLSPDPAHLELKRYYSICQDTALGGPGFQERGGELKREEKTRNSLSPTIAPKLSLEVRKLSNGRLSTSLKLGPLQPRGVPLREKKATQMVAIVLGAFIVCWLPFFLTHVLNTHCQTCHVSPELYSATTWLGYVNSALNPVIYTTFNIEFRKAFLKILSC

Structure (SMILES) | max activation
COc1ccc2cc(C3=CC(=O)C[C@H](c4ccc5c(c4)OCO5)C3)ccc2c1 | 38.7% (active)
COc1ccc(C(=O)NC(=S)Nc2ccccc2N2CCN(S(C)(=O)=O)CC2)cc1OC | 34.6% (active)
COc1cc(C(=O)N2CCOCC2)cc(OC)c1OC | 4.3% (inactive) and 9.01% (inactive)
COc1ccccc1C(=O)N1CCNC(=O)C1CC(=O)Nc1ccc(Cl)cc1 (centres undefined) | 4.77% (inactive)
COc1ccc([C@H]2CC(=O)C=C(c3ccc(CO)cc3)C2)cc1 | 10.9% (inactive)
COc1cc(NS(=O)(=O)c2ccc3c(c2)OCC(C(=O)N2CCCC2)O3)cc(OC)c1 (centres undefined) | 19.5% (inactive)
COc1ccc(-c2cn3c(n2)sc2cc(C(=O)Nc4ccccc4F)ccc23)cc1 | 35.4% (active)
COc1ccc(-n2nnc(-c3nsc(NC(=O)c4ccc(C)c(C)c4)n3)c2C)cc1Cl | 41.8% (active)
O=C(COc1ccc(Cl)cc1Cl)NCCCNC(=O)c1cnccn1 | 5.48% (inactive)
Cc1cccc(N2CCN(S(=O)(=O)c3ccc4[nH]c5c(c4c3)CCCCC5)CC2)c1C | -5.55% (inactive)
COc1ccc(-c2cc(-c3nc(-c4cc(OC)c(OC)c(OC)c4)no3)[nH]n2)c(OC)c1 | 5.61% (inactive)
COc1cccc2c1cc1c(=O)n(CC(=O)N3CCN(c4cccc(Cl)c4)CC3)nc(C)n12 | 9.45% (inactive)
Cc1cc(C)cc(NC(=O)CSc2nc(=O)n(CCN3CCOCC3)c3c2CCC3)c1 | 0.821% (inactive)
COc1ccc(OC)c(CN2CCN(C(=O)CNC(=O)c3cc(C)cc(C)c3)CC2)c1 | 48.9% (active)
CC(=O)c1ccc(NC(=O)CCc2nc(-c3ccc(C)cc3)no2)cc1 | 2.51% (inactive)
COc1cc(NS(=O)(=O)c2cccs2)cc(OC)c1 | -2.4% (inactive)
Cc1cccc(N2CCN(C(=O)c3ccc4c(c3)CCN4S(=O)(=O)c3ccccc3)CC2)c1C | -0.325% (inactive)
CC(=O)NC(=O)c1ccccc1O | -11.8% (inactive)
COc1ccc(N2CCN(C(=O)CSCc3nc(-c4ccccc4Cl)oc3C)CC2)cc1 | 13.9% (inactive)
CCOC(=O)c1ccc(NC(=O)CCS(=O)(=O)c2ccc(C)cc2)cc1 | 4.32% (inactive)
CCOc1ccccc1N(CC)C(=O)c1cc2ccc3cccnc3c2[nH]1 | 8.81% (inactive)

Structure (SMILES) | max activation
CCCCNc1c(-c2ccc(OC)c(Sc3ccc(OC)cc3)c2)nc2ccc(Cl)cn12 | 44.7% (active)
Oc1c(C(c2ccccc2Cl)N2CCOCC2)sc2nc(-c3ccco3)nn12 (centres undefined) | -18% (inactive)
CCCCCCCCCCCCCCCCO | 11.6% (inactive)
CCOc1ccc(CNC(=O)C2CCN(c3nnc(-n4cccc4CNc4ccc(C)cc4)s3)CC2)cc1OC | 1.82% (inactive)
Cn1nnc2c(N3CCN(c4ccccc4)CC3)ncnc21 | 1.99% (inactive)
O=C(CSc1nnc(Cn2cnc3ccccc32)o1)c1ccccc1 | 2.49% (inactive)
O=C(c1ccco1)N1CCN(C(=O)c2ccc(COc3ccc(F)cc3)o2)CC1 | 1.73% (inactive)
Fc1ccc2[nH]c3c(N4CCN(Cc5ccc6c(c5)OCO6)CC4)ncnc3c2c1 | 9.79% (inactive)
CC(C)(C)OC(=O)N1CCC(c2c(C(=O)NCCc3ccsc3)cnn2-c2ccc(F)cc2F)CC1 | 6.51% (inactive)
Cc1cc(C)cc(C(=O)NCC(=O)OCC(=O)N2CCCCC2)c1 | -0.844% (inactive)
CC(C)c1ccc(NC(=O)CN(C)S(=O)(=O)c2ccc3c(c2)c(=O)n(C)c(=O)n3C)cc1 | 0.167% (inactive)
Oc1ccc(-c2nc3ccc(Cl)cn3c2Nc2ccc3c(c2)OCO3)cc1 | 6.89% (inactive)
Oc1ccccc1N1CCN(c2ncnc3sc(-c4ccccc4)cc23)CC1 | 31.1% (active)
Cc1c(NS(=O)(=O)c2cc(C(=O)NCCc3ccc(F)cc3)cc(Cl)c2Cl)c(=O)n(-c2ccccc2)n1C | 0.49% (inactive)
COC(=O)c1ccc(NC(=O)CCc2c(C)nc3c(c(C)nn3-c3ccc(C)cc3)c2C)cc1 | 4.91% (inactive)
CC(CCc1ccccc1)NC(=O)c1cnc(Cl)c(Cl)c1 (centres undefined) | -0.183% (inactive)
CCn1c(C)c(C)c2cc(C(=O)N3CCN(c4cccc(C)c4C)CC3)ccc21 | 5.02% (inactive) and 95.9% (active)
O=c1c(=O)n(Cc2c(F)cccc2Cl)ccn1Cc1ccccc1 | -9.07% (inactive)
Cc1ccc(C)c(N2CCN(Cc3nnc(-c4ccccc4)o3)CC2)c1 | -22.5% (inactive)
COc1cc2c(-c3ccc4c(c3)OCO4)c(-c3ccsc3)oc(=O)c2cc1OC | 30.4% (active)
CC(C)(C)OC(=O)N1CCC(c2c(C(=O)NCc3ccccn3)cnn2-c2ccc(F)cc2)CC1 | -0.963% (inactive)

Structure (SMILES) | max activation
COC(=O)c1ccccc1NC(=O)c1cnn(-c2ccc(F)cc2)c1-n1cccc1 | -7.92% (inactive)
CCCn1nc(C(=O)OCc2nc(N)nc(Nc3ccccc3C)n2)c2ccccc2c1=O | 31.8% (active)
COc1ccc(C(=O)NC2CCCc3c2cnn3-c2cccc(C)c2C)c(OC)n1 (centres undefined) | 48.2% (active)
N#Cc1ccc(-c2ccc(F)cc2)nc1Sc1ccccc1 | 5.43% (inactive)
Cc1c(-c2nsc(NC(=O)c3cccc(Cl)c3)n2)nnn1-c1ccccc1C(F)(F)F | -0.907% (inactive)
COc1ccc(-c2nc3n(c2Br)CCC3)cc1 | 8% (inactive)
COc1ccccc1N1CCN(c2ncnc3onc(-c4cccc(Cl)c4)c23)CC1 | 7.08% (inactive)
COc1ccc(N2CCN(S(=O)(=O)c3ccc(-c4coc(C)n4)cc3)CC2)cc1 | 1.53% (inactive)
CCOc1ccccc1CNC(=O)c1ccc(-n2c(C)cc3c2CCC(C)C3)cc1 (centres undefined) | -10.9% (inactive)
Cc1ccc(C(=O)COC(=O)CCN2C(=O)C3C4CCC(C4)C3C2=O)cc1C (centres undefined) | -16.9% (inactive)
CCOC(=O)c1cc(-c2ccccc2C)n(Cc2cc(C)no2)n1 | 59.5% (active)
CN1CC[C@H](c2c(O)cc(O)c3c(=O)cc(-c4ccccc4Cl)oc23)[C@H](O)C1 | 6.48% (inactive)
Cc1cc(C(=O)Nc2cccc(C(F)(F)F)c2)c2c(C)nn(-c3cccc(F)c3)c2n1 | 8.25% (inactive)
OC(COc1cccc2ccccc12)CN1CCN(c2ccccn2)CC1 (centres undefined) | 66.5% (active)
CO[C@H]1C=CO[C@@]2(C)Oc3c(C)c(O)c4c(O)c(c(/C=N/N5CCN(C)CC5)c(O)c4c3C2=O)NC(=O)/C(C)=C\C=C[C@H](C)[C@H](O)[C@@H](C)[C@@H](O)[C@@H](C)[C@H](OC(C)=O)[C@@H]1C | -16.3% (inactive)
CCC(=O)N1CCc2cc(S(=O)(=O)NC(Cc3ccccc3)C(=O)NCc3ccc(C)cc3)ccc21 (centres undefined) | 3.11% (inactive)
Cc1ccccc1CN1CCC(CNC(=O)c2cc3ccc4cccnc4c3[nH]2)CC1 | -21.1% (inactive)
COc1ccc(-c2nc3cc(C)ccn3c2NC2CCCCC2)cc1SC1CCCCC1 | 18.2% (inactive)
COCCCNC(=O)CSc1nc2ccc(N3CCOCC3)cc2c(=O)n1CCc1ccccc1 | -3.98% (inactive)
CCc1ccc(-n2c(=S)sc3c(=O)n(-c4ccccc4OC)c(=S)[nH]c32)cc1 | 0.277% (inactive)
CCOC(=O)c1c(-c2ccc(OC)cc2)oc2ccc(OCc3ccc(C(=O)OC)cc3)cc12 | 9.24% (inactive)

Structure (SMILES) | max activation
CO/N=C(\C(=O)N[C@@H]1C(=O)N2C(C(=O)O)=CCS[C@H]12)c1csc(N)n1 | 3.03% (inactive)
COc1ccc(C(=O)COC(=O)c2c(C)noc2C)cc1Cl | -4.54% (inactive)
C/C=C/C1=C(C(=O)O)N2C(=O)[C@@H](NC(=O)[C@H](N)c3ccc(O)cc3)[C@H]2SC1 | -0.123% (inactive)
Cc1ccc(CNC(=O)CCC(=O)N2Cc3ccccc3Oc3ncccc32)cc1 | -12% (inactive)
COc1ccc(-c2nc3cnccn3c2NC(C)(C)CC(C)(C)C)cc1O | 4.14% (inactive)
COc1cccc(C(=O)Nc2ccc3oc(-c4ccc5ccccc5c4)nc3c2)c1 | 15.1% (inactive)
c1ccc(-c2cnc(CN3CCN(c4ccccc4)CC3)o2)cc1 | 47.7% (active)
Cc1c(C=O)c2ccccn2c1C(=O)c1ccncc1 | 31.8% (active)
COc1cc2ccccc2cc1C(=O)Nc1ccc(NC(=O)c2cccs2)cc1 | 30% (active)
Cc1ccc2nc(CN3CCN(S(=O)(=O)c4ccc(C)c(C)c4)CC3)oc2c1 | -11.8% (inactive)
O=C(OCc1ccccc1)c1ccc(O)cc1 | 3.77% (inactive)
COc1cc(/C=C2\Oc3ccc(C#Cc4ccc(O)cc4)cc3C2=O)cc(OC)c1 | 15.9% (inactive)
Cc1cccc(C(=O)OC(C)C(=O)NC2CCCc3ccccc32)c1O (centres undefined) | -10.5% (inactive)
N[C@H]1CN(c2c(F)cc3c(=O)c(C(=O)O)cn(C4C[C@H]4F)c3c2Cl)CC12CC2 (some centres undefined) | -3.15% (inactive)
Cc1ccc(-n2nc(CO)c(C(=O)NCCc3ccccc3)n2)cc1 | 1.72% (inactive)
COc1ccccc1CNS(=O)(=O)c1cc(Br)cc2c1N(C(C)=O)C(C)C2 (centres undefined) | -15.9% (inactive)
CCc1ccc(-n2c(SCc3cc(=O)n4cc(Br)ccc4n3)nc3[nH]ncc3c2=O)cc1 | 18.2% (inactive)
CC(C)c1ccccc1OCC(O)CN(CC(O)COc1cccc2ccccc12)C(C)C (centres undefined) | 13.3% (inactive)
CCC(C)[C@@H](N)C(=O)O (some centres undefined) | 1.21% (inactive)
C=O | 7.37% (inactive)
COc1ccccc1N1CCN(c2ccc(=O)n(CC(=O)NCc3ccc(OC(C)C)cc3)n2)CC1 | -15.8% (inactive)
